From PubChem BioAssay
Where “and” joins values, the source holds several entries; their conditions need not be identical. Identical values can stand only once. Calls of active or inactive are those of the source. Rule as the data show it, unless noted: active = inhibition above about 80%; inactive = the rest.

Assays:
[1] = CRL2098 osteosarcoma cell growth inhibition, synergistic combos for chromothripsis tumors, BGB or cisplatin IC20 combos (AID 1671454); conditions: CRL2098 osteosarcoma cells, drug combinations, stronger effect = higher value;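 also: cells exposed for 96 h before readout; 0% = vehicle DMSO and 100% = killing by high DMSO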
[2] = HD-MB03 medulloblastoma cell growth inhibition, synergistic combos for chromothripsis tumors, BGB or cisplatin IC20 combos (AID 1671455; in the data active = inhibition above about 83%;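 also: 0% = vehicle DMSO and 100% = high DMSO as cytotoxic control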); conditions: HD-MB03 medulloblastoma cells, stronger effect = higher value
[3] = UWB1.289 ovarian carcinoma cell growth inhibition, synergistic combos for chromothripsis tumors, BGB or cisplatin combos (AID 1671456); conditions: UWB1.289 ovarian carcinoma cells, stronger effect = higher value;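 also: cells exposed to compound for four days; 0% = vehicle DMSO and 100% = killing by high DMSO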
[4] = LFS_MB_2R medulloblastoma cell growth inhibition, synergistic combos for chromothripsis tumors, cisplatin combos (AID 1671457); conditions: LFS_MB_2R medulloblastoma cells, stronger effect = higher value;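 also: cells exposed to compound for four days before readout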
[5] = MDA-MB-436 breast carcinoma cell growth inhibition, synergistic combos for chromothripsis tumors, BGB or cisplatin combos (AID 1671458; call rule not given here;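 also: cells exposed for 96 hours; 0% = vehicle DMSO and 100% = killing by high DMSO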); conditions: MDA-MB-436 breast carcinoma growth inhibition, drug combinations, stronger effect = higher value
[6] = UWB1.289_BRCA1 ovarian cancer growth, cell-based, BGB or cisplatin combinations (AID 1671459); conditions: UWB1.289 BRCA1 ovarian carcinoma, drug combinations, stronger effect = higher value
[7] = human astrocyte viability loss, single and combined drugs, cytotoxicity control for chromothriptic childhood tumor combination screen, cell-based, BGB or cisplatin IC20 combos (AID 1671460); conditions: Human astrocytes, drug combinations, stronger effect = higher value;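 also: cells exposed to compounds for 96 hours before viability readout; 0% = vehicle and 100% = killing control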
[8] = growth inhibition of BT084 medulloblastoma cells, cell-based, ICGC_MB145, cisplatin and BGB IC40 combos (AID 1671461); conditions: drug combinations, stronger effect = higher value;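 also: cells exposed to drugs for 96 hours; 0% = vehicle DMSO and 100% = high DMSO full killing control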
[9] = growth inhibition of RCMB18 medulloblastoma cells, cell-based, cisplatin and BGB IC40 combos (AID 1671462); conditions: stronger effect = higher value;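 also: cells exposed to compound for four days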
[10] = growth inhibition of CRL1545 osteosarcoma cells, cell-based, cisplatin and BGB IC20 combos (AID 1671464); conditions: stronger effect = higher value;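 also: cells exposed to compound for 96 hours before readout; 0% = vehicle DMSO and 100% = high DMSO killing control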
[11] = measured here: combination with cisplatin, at 0.5 µM

Nc1nc(F)nc2c1ncn2C1OC(COP(=O)(O)O)C(O)C1O (stereo not drawn)
inhibition ([1]; at 0.5 µM): 89.7% (active) and 91.2% (active)
inhibition ([1]; measured here: combination with BGB at IC20, at 0.5 µM): 89.6% and 91.3%
inhibition ([1]; measured here: combination with cisplatin at IC20, at 0.5 µM): 88.8% and 92.6%
inhibition ([2]; at 0.5 µM): -9.66% (inactive) and -9.92% (inactive)
inhibition ([2]; measured here: combo with BGB at IC20, at 0.5 µM): -18.1% and -5.96%
inhibition ([2]; measured here: combo with cisplatin at IC20, at 0.5 µM): -7.22% and -17%
inhibition ([3]; at 0.5 µM): 0.55% (inactive) and 0.43% (inactive)
inhibition ([3]; measured here: inhibition with BGB combination, at 0.05 µM): -14.7% and -18.8%
inhibition ([3]; measured here: inhibition with cisplatin combination, at 0.05 µM): 7.04% and -2.8%
inhibition ([4]; at 0.5 µM): -15.7% (inactive) and -21.8% (inactive)
inhibition [4, 11]: -20.2% and -35.8%
inhibition ([4]; measured here: combination with cisplatin, at 5 µM): -11.6% and -19.4%
inhibition ([5]; at 0.5 µM): -9.15% (inactive) and -15.9% (inactive)
inhibition ([5]; measured here: BGB combination, at 0.5 µM): -8.11% and -21.9%
inhibition ([5]; measured here: BGB combination, at 5 µM): -2.69% and -3.01%
inhibition ([5]; measured here: cisplatin combination, at 0.5 µM): -21.1% and -19.1%
inhibition ([5]; measured here: cisplatin combination, at 5 µM): -5.75% and -5.25%
inhibition ([6]; BGB combination, concentration series, at 5 µM): 11.6% and 15.8%
inhibition ([6]; at 0.5 µM): -0.02% (inactive) and -0.87% (inactive)
inhibition ([6]; cisplatin combination, concentration series, at 5 µM): 11.9% and 23.4%
inhibition ([7]; at 0.5 µM): 1.35% (inactive) and 3.3% (inactive)
inhibition ([7]; measured here: combo with BGB IC20, at 0.5 µM): -1.03% and 7.99%
inhibition ([7]; measured here: combo with cisplatin IC20, at 0.5 µM): -5.99% and 1.9%
inhibition ([8]; at 0.5 µM): -11.5% (inactive) and -3.83% (inactive)
inhibition ([8]; cisplatin combination, at 0.5 µM): -36% and -5.18%
inhibition ([8]; cisplatin combination, at 5 µM): 4.67% and -96.3%
inhibition ([8]; measured here: BGB IC40 combination 0.05 uM, at 0.05 µM): -40.8% and -7.89%
inhibition ([8]; single agent, at 5 µM): -1.22% and 8.96%
inhibition ([9]; at 0.5 µM): -12.8% (inactive) and -10.2% (inactive)
inhibition ([9]; cisplatin combo, at 5 µM): 18.6% and -15.8%
inhibition ([9]; measured here: BGB IC40 combination, at 0.05 µM): -56.2% and -25.6%
inhibition [9, 11]: 24.5% and -1.4%
inhibition ([9]; single agent, at 5 µM): -15.5% and 3.22%
inhibition ([10]; at 0.5 µM): -20.4% (inactive) and 8.11% (inactive)
inhibition ([10]; measured here: with BGB IC20 combination, at 0.5 µM): -8.22% and 10.3%
inhibition ([10]; measured here: with cisplatin IC20 combination, at 0.5 µM): -28.6% and 5.54%
inhibition ([10]; single agent, at 0.05 µM): 18.9% and -12.8%
inhibition ([10]; single agent, at 5 µM): -12.4% and -14.9%
